Test results reported in PubChem BioAssay (Tox21).
Results filed as inconclusive are left out. Activity calls are given as the source filed them. Unless noted, the call rests on the fitted dose curve; in most records, active means well fitted curve in the direction sought with a large enough effect in the repeat runs; inconclusive means weak or mixed curves; inactive means no such curve, though single readings can be large; an effect the other way counts as inactive or inconclusive.

Legend:
[1] = qHTS assay to identify small molecule antagonists of the estrogen related receptor (ERR) signaling pathway from Tox21 library - cell viability counter screen (AID 1224834); further: nearly all actives have a fitted effect of over 30% in size; further: potency means the concentration at half of the fitted maximal effect
How it was run: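 In this quantitative HTS format, ERR cells receive compounds in DMSO and are incubated for 17.5 h at 37 C. Live-cell protease activity is then detected with CellTiter-Fluor.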

[2] = target: Luciferin 4-monooxygenase (Photinus pyralis) (UniProt P08659); experiment: qHTS assay to identify small molecule inhibitors of firefly luciferase (AID 1224835); further: nearly all actives have a fitted effect of over 25% in size; further: potency means the concentration at half of the fitted maximal effect
How it was run: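 Inhibition of purified Photinus luciferase is measured by luminescence. Substrate levels (D-luciferin, ATP) sit at their KM values. Each compound is tested in a concentration series.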

[3] = qHTS assay to identify small molecule agonists of the constitutive androstane receptor (CAR) signaling pathway - cell viability counter screen (AID 1224836); further: nearly all actives have a fitted effect of over 45% in size; further: potency means the concentration at half of the fitted maximal effect
How it was run: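 Cells were seeded and incubated 4 hrs. Compounds were added across 15 concentrations together with PK11195 at 0.75 uM final. Plates were incubated 23 hrs at 37 C. CellTiter-Fluor was added and fluorescence measured.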

[4] = qHTS assay to identify small molecule antagonists of the constitutive androstane receptor (CAR) signaling pathway - cell viability counter screen (AID 1224837); further: nearly all actives have a fitted effect of over 45% in size; further: potency means the concentration at half of the fitted maximal effect
How it was run: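 In quantitative HTS format, compounds at 15 concentrations were applied to HepG2 cells double-transfected with hCAR and CYP2B6-2.2kb under 50 nM CITCO stimulation; live-cell protease activity was read after 23 hr via CellTiter-Fluor.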

[5] = target: Nuclear receptor subfamily 1 group I member 3 (Homo sapiens) (UniProt Q14994); experiment: qHTS assay to identify small molecule antagonists of the constitutive androstane receptor (CAR) signaling pathway (AID 1224838); further: nearly all actives have a fitted effect of over 40% in size; further: potency means the concentration at half of the fitted maximal effect
How it was run: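 CITCO-stimulated (50 nM final) HepG2 cells stably transfected with hCAR and CYP2B6-2.2kb luciferase were exposed to compounds at 15 concentrations for 24 h at 37 C/5% CO2. A luciferase reagent was added and luminescence recorded after 30 min.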

[6] = target: Nuclear receptor subfamily 1 group I member 3 (Homo sapiens) (UniProt Q14994); experiment: qHTS assay to identify small molecule agonists of the constitutive androstane receptor (CAR) signaling pathway (AID 1224839); further: nearly all actives have a fitted effect of over 15% in size; further: potency means the concentration at half of the fitted maximal effect
How it was run: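 Cells were plated and incubated 4 hrs, then dosed with compounds at 15 concentrations. PK11195 was added to 0.75 uM final. After 24 hrs at 37 C, luciferase luminescence was measured.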

[7] = qHTS assay to identify small molecule antagonists of the estrogen related receptor signaling pathway with the pleiotropic PPARgamma coactivator (PGC) from Tox21 10K library - cell viability counter screen (AID 1224840; active means well fitted cell-killing curve with a large enough effect in the repeat runs, not every such curve was filed as active; further: nearly all actives have a fitted effect of over 40% in size; further: potency means the concentration at half of the fitted maximal effect)
How it was run: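 Viability counter screen, PGC/ERR cells: 17.5 h compound exposure at 37 C, CellTiter-Fluor fluorescence endpoint.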

[8] = qHTS assay to identify small molecule antagonists of the estrogen related receptor signaling pathway with the pleiotropic PPARgamma coactivator (PGC) from Tox21 10K library (AID 1224841; call rule not given here; further: actives are mostly falling curves and most rising ones were filed inactive; nearly all actives have a fitted effect of over 50% in size; further: potency means the concentration at half of the fitted maximal effect)
How it was run: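 In the PGC/ERR line, DMSO solutions of test chemicals are pin-delivered to 2,000 cells/well six hours after dispensing. Following eighteen hours' incubation, One-Glo reagent is added and luminescence recorded.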

[9] = qHTS assay to identify small molecule agonists of the estrogen related receptor signaling pathway with the pleiotropic PPARgamma coactivator (PGC) from Tox21 10K library (AID 1224842); further: nearly all actives have a fitted effect of over 15% in size
How it was run: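 Luminescence from One-Glo (30 min, room temperature) measured after PGC/ERR cells had 18 h at 37 C with pinned compound (23 nL in DMSO). Cells had been seeded at 2,000 per well and pre-incubated 6 h.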

Measured: Potency

Nuclear receptor subfamily 1 group I member 3 (Homo sapiens), sequence (Q14994 whole entry, looked up): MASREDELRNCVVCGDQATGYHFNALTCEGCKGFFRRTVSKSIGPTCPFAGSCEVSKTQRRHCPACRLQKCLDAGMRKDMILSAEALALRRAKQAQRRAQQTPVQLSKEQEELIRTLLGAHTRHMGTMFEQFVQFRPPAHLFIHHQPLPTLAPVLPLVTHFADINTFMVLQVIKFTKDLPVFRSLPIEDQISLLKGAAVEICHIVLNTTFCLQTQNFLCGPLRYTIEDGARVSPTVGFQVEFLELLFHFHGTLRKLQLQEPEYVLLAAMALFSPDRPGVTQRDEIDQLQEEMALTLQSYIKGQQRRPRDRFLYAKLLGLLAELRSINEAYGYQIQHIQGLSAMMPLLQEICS
Luciferin 4-monooxygenase (Photinus pyralis), sequence (P08659 whole entry, looked up): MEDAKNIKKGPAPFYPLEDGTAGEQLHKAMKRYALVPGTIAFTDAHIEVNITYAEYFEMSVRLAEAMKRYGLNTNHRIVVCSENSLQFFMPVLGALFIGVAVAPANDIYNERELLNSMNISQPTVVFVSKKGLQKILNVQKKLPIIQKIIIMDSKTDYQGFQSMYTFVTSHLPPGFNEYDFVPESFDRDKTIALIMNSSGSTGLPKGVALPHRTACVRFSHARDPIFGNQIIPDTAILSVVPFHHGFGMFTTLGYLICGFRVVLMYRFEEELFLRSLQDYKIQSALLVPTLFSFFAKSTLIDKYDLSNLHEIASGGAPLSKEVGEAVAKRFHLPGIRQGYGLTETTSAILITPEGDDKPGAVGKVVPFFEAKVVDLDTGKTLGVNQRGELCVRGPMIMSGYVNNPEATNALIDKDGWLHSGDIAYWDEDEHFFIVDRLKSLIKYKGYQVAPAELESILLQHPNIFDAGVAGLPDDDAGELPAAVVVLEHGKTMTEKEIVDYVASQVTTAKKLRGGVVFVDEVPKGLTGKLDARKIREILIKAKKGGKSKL

CCCCCC[C@@H](O)C/C=C\CCCCCCCC(=O)O
not listed: [9]
inactive: all other assays above

O=C(O)c1ccc(OCCCOc2ccc(C(=O)O)cc2)cc1
inactive: all assays above

C=C(C)C(=O)OCCOCCOC(=O)C(=C)C
not listed: [9]
inactive: all other assays above

CN1C(=O)OC(C)(C)C1=O
not listed: [7]
inactive: all other assays above

Cc1ccc(OC(=O)c2ccccc2O)cc1
active: [2] 6.33 µM
not listed: [9]
inactive: all other assays above

Cc1ccccc1N=C(N)Nc1ccccc1C
inactive: all assays above

CC(C)(C)C(=O)C(=O)O
not listed: [8] | [9]
inactive: all other assays above

CC1=C(Br)C(=O)C(Br)=C/C1=C(/c1ccccc1S(=O)(=O)O)c1cc(Br)c(O)c(Br)c1C
inactive: [6] | [9]
active: [1] 18.6 µM | [2] 19.2 µM | [3] 18.6 µM | [4] 33 µM | [5] 18.6 µM | [7] 18.6 µM | [8] 16.5 µM

C[C@@]12CCC[C@H]1[C@@H]1CC[C@H]3C[C@@H](O)CC[C@]3(C)[C@H]1CC2
inactive: all assays above

N#[N+]c1ccc2c(S(=O)(=O)[O-])cccc2c1O
active: [2] 44.8 µM
not listed: [9]
inactive: all other assays above

CC/C=C1/OC(=O)c2ccccc21
inactive: all assays above

CC(C)C[C@H](NC(=O)[C@H](CCc1ccccc1)NC(=O)CN1CCOCC1)C(=O)N[C@@H](Cc1ccccc1)C(=O)N[C@@H](CC(C)C)C(=O)[C@@]1(C)CO1
inactive: [2] | [6] | [9]
active: [1] 0.133 µM | [3] 0.376 µM | [4] 0.422 µM | [5] 0.119 µM | [7] 3.35 µM | [8] 0.0841 µM

C=C/C(C)=C/C/C=C(\C)CCC=C(C)C
inactive: all assays above

C=CC(C)(CCC=C(C)C)OC(=O)CC(C)C (configuration not stated)
not listed: [8] | [9]
inactive: all other assays above

NCCNCCO
inactive: all assays above

Cc1cc2c(OCC(CNC(C)(C)C)OC(=O)c3ccccc3)cccc2[nH]1 (configuration not stated)
not listed: [8] | [9]
inactive: all other assays above

Cc1cccc(N(C)C(=S)Oc2ccc3c(c2)CCC3)c1
active: [6] 23.7 µM
inactive: all other assays above

Nc1ncnc2c1ncn2[C@H]1CC[C@@H](CO)O1
not listed: [8] | [9]
inactive: all other assays above

CC(=O)Oc1ccc([N+](=O)[O-])cc1CCl
active: [1] 30.6 µM | [3] 43.3 µM | [4] 30.6 µM | [7] 30.6 µM
inactive: all other assays above

CN1CCCN=C1COC(=O)C(O)(c1ccccc1)C1CCCCC1 (configuration not stated)
not listed: [9]
inactive: all other assays above

CCC(C)(C)OC
not listed: [7]
inactive: all other assays above

C=C1C[C@@]23CC[C@H]4[C@@](C)(CCC[C@@]4(C)C(=O)O[C@@H]4O[C@H](CO)[C@@H](O)[C@H](O)[C@H]4O)[C@@H]2CC[C@]1(O[C@@H]1O[C@H](CO)[C@@H](O)[C@H](O[C@@H]2O[C@H](CO)[C@@H](O)[C@H](O)[C@H]2O)[C@H]1O[C@@H]1O[C@H](CO)[C@@H](O)[C@H](O)[C@H]1O)C3
inactive: all assays above

CCOC(C)=O
not listed: [6] | [8] | [9]
inactive: all other assays above

CC(C)COCC(CN(Cc1ccccc1)c1ccccc1)N1CCCC1 (configuration not stated)
active: [1] 26.6 µM | [3] 29.8 µM | [4] 29.8 µM | [5] 18.8 µM | [7] 29.8 µM
inactive: [2]

Cc1ccc2c(Br)cc(Br)c(O)c2n1
active: [1] 11.9 µM
not listed: [7] | [8]
inactive: all other assays above
